Laboratory results from paper PMC12820563, “FoxP3 forms a head-to-head dimer in vivo and stabilizes its multimerization on adjacent microsatellites”.
The full ranking holds about 16,000 sequences; the median of “rpm ratio (pull-down/input)” is about 0.5, and the highest 2% start at about 5.5. The full list was thinned out, with the highest values kept by preference.

Each sequence was assayed against T1, MBP-FoxP3dN (Mus musculus, UniProt Q99JB6 188-423) (assay: PD-seq (MBP pull-down with sequencing); 20 mM Tris-HCl pH 7.5, 100 mM NaCl, 1.5 mM MgCl2, 0.4 uM protein, 0.1 uM dsDNA library, 30 min, room temperature, amylose pull-down; high values mean tight binding). Settings: protein: recombinant; tags: His6-MBP; chain copies: 2; dsDNA, one strand shown.
T1 sequence: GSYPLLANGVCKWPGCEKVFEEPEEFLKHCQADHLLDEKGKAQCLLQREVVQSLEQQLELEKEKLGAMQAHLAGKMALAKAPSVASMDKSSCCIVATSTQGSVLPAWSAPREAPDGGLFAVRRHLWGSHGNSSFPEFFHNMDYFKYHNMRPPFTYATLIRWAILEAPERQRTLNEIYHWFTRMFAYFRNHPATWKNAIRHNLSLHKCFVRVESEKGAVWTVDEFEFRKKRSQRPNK
Method in brief: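 Protein and DNA were mixed at 0.4 µM and 0.1 µM and held for 30 min at room temperature in Tris pH 7.5 buffer with NaCl and MgCl2; the protein was a His6-MBP-tagged, N-terminally truncated mouse FoxP3 or FoxP1 fragment from E. coli, and the DNA a Klenow-filled double-stranded degenerate library. Amylose resin captured the complexes, which were washed three times. Binding is read as reads-per-million enrichment of pull-down versus input after Illumina sequencing, with replicates pooled.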

Sequence | binding signal
GATGATTGTTCTCCCAGCTGATGAATTTACAACATCGAGTAAACAAATTTTCCTAATCTTTCTGTTCAAGCGCCATCTAC | 1.26 RPM ratio (pull-down/input)
GATGATTGTTCTCCCAGCTGATGAATTTCGCGCATCGAGTAAACAAATTTTCCTAATCTTTCTGTTCAAGCGCCATCTAC | 1.42 RPM ratio (pull-down/input)
GATGATTGTTCTCCCAGCTGATGAATTGCATCAATCGAGTAAACAAATTTTCCTAATCTTTCTGTTCAAGCGCCATCTAC | 3.31 RPM ratio (pull-down/input)
GATGATTGTTCTCCCAGCTGATGAATTGGTAGCTTCGAGTAAACAAATTTTCCTAATCTTTCTGTTCAAGCGCCATCTAC | 0.798 RPM ratio (pull-down/input)
GATGATTGTTCTCCCAGCTGATGAATTTGGTGGCTCGAGTAAACAAATTTTCCTAATCTTTCTGTTCAAGCGCCATCTAC | 1.09 RPM ratio (pull-down/input)
GATGATTGTTCTCCCAGCTGATGAATTTTATTGCTCGAGTAAACAAATTTTCCTAATCTTTCTGTTCAAGCGCCATCTAC | 2.06 RPM ratio (pull-down/input)
GATGATTGTTCTCCCAGCTGATGAATTATGCGTGTCGAGTAAACAAATTTTCCTAATCTTTCTGTTCAAGCGCCATCTAC | 5.88 RPM ratio (pull-down/input)
GATGATTGTTCTCCCAGCTGATGAATTATTGCGATCGAGTAAACAAATTTTCCTAATCTTTCTGTTCAAGCGCCATCTAC | 1.08 RPM ratio (pull-down/input)
GATGATTGTTCTCCCAGCTGATGAATTGTTTGGGTCGAGTAAACAAATTTTCCTAATCTTTCTGTTCAAGCGCCATCTAC | 4.43 RPM ratio (pull-down/input)
GATGATTGTTCTCCCAGCTGATGAATTAATTTATTCGAGTAAACAAATTTTCCTAATCTTTCTGTTCAAGCGCCATCTAC | 2.61 RPM ratio (pull-down/input)
GATGATTGTTCTCCCAGCTGATGAATTTTTTACATCGAGTAAACAAATTTTCCTAATCTTTCTGTTCAAGCGCCATCTAC | 0.25 RPM ratio (pull-down/input)
GATGATTGTTCTCCCAGCTGATGAATTAACTGTGTCGAGTAAACAAATTTTCCTAATCTTTCTGTTCAAGCGCCATCTAC | 0.556 RPM ratio (pull-down/input)
GATGATTGTTCTCCCAGCTGATGAATTTGACGCATCGAGTAAACAAATTTTCCTAATCTTTCTGTTCAAGCGCCATCTAC | 1.22 RPM ratio (pull-down/input)
GATGATTGTTCTCCCAGCTGATGAATTGGCCCGGTCGAGTAAACAAATTTTCCTAATCTTTCTGTTCAAGCGCCATCTAC | 0.201 RPM ratio (pull-down/input)
GATGATTGTTCTCCCAGCTGATGAATTACGTGCCTCGAGTAAACAAATTTTCCTAATCTTTCTGTTCAAGCGCCATCTAC | 0.855 RPM ratio (pull-down/input)
GATGATTGTTCTCCCAGCTGATGAATTCGAGATATCGAGTAAACAAATTTTCCTAATCTTTCTGTTCAAGCGCCATCTAC | 0.404 RPM ratio (pull-down/input)
GATGATTGTTCTCCCAGCTGATGAATTGTATATATCGAGTAAACAAATTTTCCTAATCTTTCTGTTCAAGCGCCATCTAC | 3.21 RPM ratio (pull-down/input)
GATGATTGTTCTCCCAGCTGATGAATTTGTAGCATCGAGTAAACAAATTTTCCTAATCTTTCTGTTCAAGCGCCATCTAC | 4.88 RPM ratio (pull-down/input)

Sequence | binding signal
GATGATTGTTCTCCCAGCTGATGAATTCCCGCCTTCGAGTAAACAAATTTTCCTAATCTTTCTGTTCAAGCGCCATCTAC | 2.93 RPM ratio (pull-down/input)
GATGATTGTTCTCCCAGCTGATGAATTTGATTGGTCGAGTAAACAAATTTTCCTAATCTTTCTGTTCAAGCGCCATCTAC | 5.03 RPM ratio (pull-down/input)
GATGATTGTTCTCCCAGCTGATGAATTAGTTTGTTCGAGTAAACAAATTTTCCTAATCTTTCTGTTCAAGCGCCATCTAC | 6.22 RPM ratio (pull-down/input)
GATGATTGTTCTCCCAGCTGATGAATTTGGTTATTCGAGTAAACAAATTTTCCTAATCTTTCTGTTCAAGCGCCATCTAC | 3.56 RPM ratio (pull-down/input)
GATGATTGTTCTCCCAGCTGATGAATTTCAGCAATCGAGTAAACAAATTTTCCTAATCTTTCTGTTCAAGCGCCATCTAC | 1.94 RPM ratio (pull-down/input)
GATGATTGTTCTCCCAGCTGATGAATTTTTGACCTCGAGTAAACAAATTTTCCTAATCTTTCTGTTCAAGCGCCATCTAC | 0.237 RPM ratio (pull-down/input)
GATGATTGTTCTCCCAGCTGATGAATTTCTTCACTCGAGTAAACAAATTTTCCTAATCTTTCTGTTCAAGCGCCATCTAC | 0.269 RPM ratio (pull-down/input)
GATGATTGTTCTCCCAGCTGATGAATTGGGCCGGTCGAGTAAACAAATTTTCCTAATCTTTCTGTTCAAGCGCCATCTAC | 0.372 RPM ratio (pull-down/input)
GATGATTGTTCTCCCAGCTGATGAATTTGGTAACTCGAGTAAACAAATTTTCCTAATCTTTCTGTTCAAGCGCCATCTAC | 1.38 RPM ratio (pull-down/input)
GATGATTGTTCTCCCAGCTGATGAATTAATGCATTCGAGTAAACAAATTTTCCTAATCTTTCTGTTCAAGCGCCATCTAC | 6.89 RPM ratio (pull-down/input)
GATGATTGTTCTCCCAGCTGATGAATTATGCATTTCGAGTAAACAAATTTTCCTAATCTTTCTGTTCAAGCGCCATCTAC | 7.25 RPM ratio (pull-down/input)
GATGATTGTTCTCCCAGCTGATGAATTTTTTGATTCGAGTAAACAAATTTTCCTAATCTTTCTGTTCAAGCGCCATCTAC | 0.323 RPM ratio (pull-down/input)
GATGATTGTTCTCCCAGCTGATGAATTCGGATGGTCGAGTAAACAAATTTTCCTAATCTTTCTGTTCAAGCGCCATCTAC | 0.433 RPM ratio (pull-down/input)
GATGATTGTTCTCCCAGCTGATGAATTGTTTACGTCGAGTAAACAAATTTTCCTAATCTTTCTGTTCAAGCGCCATCTAC | 7.65 RPM ratio (pull-down/input)
GATGATTGTTCTCCCAGCTGATGAATTTTTGTTTTCGAGTAAACAAATTTTCCTAATCTTTCTGTTCAAGCGCCATCTAC | 2.51 RPM ratio (pull-down/input)
GATGATTGTTCTCCCAGCTGATGAATTCTGCGCCTCGAGTAAACAAATTTTCCTAATCTTTCTGTTCAAGCGCCATCTAC | 2.3 RPM ratio (pull-down/input)
GATGATTGTTCTCCCAGCTGATGAATTCTAGCATTCGAGTAAACAAATTTTCCTAATCTTTCTGTTCAAGCGCCATCTAC | 5.17 RPM ratio (pull-down/input)
